Results reported in the supplement of paper PMC10849652.
About 7,900 targets were measured; listed, in parts, are those with a hit and a random draw of the rest. About 0.6% of all pairs of compound and target were hits.

Key:
Assay in all cases: log2 fold change, soluble protein after heating vs DMSO (PISA); higher = thermal stabilisation; K562 cells, 10 uM, 30 min; active = over 0.2 and 3.5 SD of the protein, either way, in both replicates (recomputed)
[1] = compound: CS(=O)(=O)c1ccc(-c2cnc(N)c(C(=O)Nc3ccccc3)n2)cc1
Summary of the method: (§1)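 Aliquots of K562 cells (2×10^6 cells/mL) treated with 10 μM compound for 30 min were heated for 3 min over 48°C-58°C. After pooling and extraction in PBS with 0.5% NP-40 at 4°C, soluble protein from a 21,000xg, 90 min spin was quantified by TMTpro 16plex LC-MS/MS with channel sums equalised. Thermal stability is expressed against control samples, from duplicates, as a log2 fold change.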

crizotinib = compound: C[C@@H](Oc1cc(-c2cnn(C3CCNCC3)c2)cnc1N)c1c(Cl)ccc(F)c1Cl [crizotinib]
Summary of the method: as §1

[2] = compound: C[C@@H]1COCCN1C2=NC(=NC(=C2)C3(CC3)S(=O)(=O)C)C4=C5C=CNC5=CC=C4
Summary of the method: as §1

[3] = compound: C[C@H](C1=CC=C(C=C1)C(=O)NC2=C3C=CNC3=NC=C2)N
Summary of the method: as §1

duvelisib = compound: C[C@H](Nc1ncnc2nc[nH]c12)c1cc2cccc(Cl)c2c(=O)n1-c1ccccc1 [duvelisib]
Summary of the method: as §1

gandotinib = compound: Cc1cc(Nc2cc(CN3CCOCC3)c3nc(C)c(Cc4ccc(Cl)cc4F)n3n2)n[nH]1 [gandotinib]
Summary of the method: as §1

tozasertib = compound: Cc1cc(Nc2cc(N3CCN(C)CC3)nc(Sc3ccc(NC(=O)C4CC4)cc3)n2)n[nH]1 [tozasertib]
Summary of the method: as §1

[4] = compound: Cc1cc(SCc2sc(-c3ccc(C(F)(F)F)cc3)nc2C)ccc1OCC(=O)O
Summary of the method: as §1

doramapimod = compound: Cc1ccc(-n2nc(C(C)(C)C)cc2NC(=O)Nc2ccc(OCCN3CCOCC3)c3ccccc23)cc1 [doramapimod]
Summary of the method: as §1

ispinesib = compound: Cc1ccc(C(=O)N(CCCN)[C@@H](c2nc3cc(Cl)ccc3c(=O)n2Cc2ccccc2)C(C)C)cc1 [ispinesib]
Summary of the method: as §1

bafetinib = compound: Cc1ccc(NC(=O)c2ccc(CN3CC[C@H](N(C)C)C3)c(C(F)(F)F)c2)cc1Nc1nccc(-c2cncnc2)n1 [bafetinib]
Summary of the method: as §1

[5] = compound: Cc1cccc(CC(=O)N2CCc3c2ccc(-c2cn(C)c4ncnc(N)c24)c3F)n1
Summary of the method: as §1

nilotinib = compound: Cc1cn(-c2cc(NC(=O)c3ccc(C)c(Nc4nccc(-c5cccnc5)n4)c3)cc(C(F)(F)F)c2)cn1 [nilotinib]
Summary of the method: as §1

[6] = compound: Cc1nc(Nc2n[nH]c3c2CN(C(=O)N[C@H](CN(C)C)c2ccccc2)C3(C)C)c2sccc2n1
Summary of the method: as §1

dasatinib = compound: Cc1nc(Nc2ncc(C(=O)Nc3c(C)cccc3Cl)s2)cc(N2CCN(CCO)CC2)n1 [dasatinib]
Summary of the method: as §1

[7] = compound: Cc1ncc(-c2ccnc(Nc3ccc(S(C)(=O)=O)cc3)n2)n1C(C)C
Summary of the method: as §1

[8] = compound: Cn1cc(-c2ccc3c(c2)CCN3C(=O)Cc2cccc(C(F)(F)F)c2)c2c(N)ncnc21
Summary of the method: as §1

[9] = compound: Cn1cc(-c2ccc3nnc(C(F)(F)c4ccc5ncccc5c4)n3n2)cn1
Summary of the method: as §1

tipifarnib = compound: Cn1cncc1[C@@](N)(c1ccc(Cl)cc1)c1ccc2c(c1)c(-c1cccc(Cl)c1)cc(=O)n2C [tipifarnib]
Summary of the method: as §1

mubritinib = compound: FC(F)(F)c1ccc(/C=C/c2nc(COc3ccc(CCCCn4ccnn4)cc3)co2)cc1 [mubritinib]
Summary of the method: as §1

Measured: log2 fold change

NOLC1 isoform 2 (UniProt Q14978)
Chain of UniProt Q14978 (Q14978 whole entry, looked up): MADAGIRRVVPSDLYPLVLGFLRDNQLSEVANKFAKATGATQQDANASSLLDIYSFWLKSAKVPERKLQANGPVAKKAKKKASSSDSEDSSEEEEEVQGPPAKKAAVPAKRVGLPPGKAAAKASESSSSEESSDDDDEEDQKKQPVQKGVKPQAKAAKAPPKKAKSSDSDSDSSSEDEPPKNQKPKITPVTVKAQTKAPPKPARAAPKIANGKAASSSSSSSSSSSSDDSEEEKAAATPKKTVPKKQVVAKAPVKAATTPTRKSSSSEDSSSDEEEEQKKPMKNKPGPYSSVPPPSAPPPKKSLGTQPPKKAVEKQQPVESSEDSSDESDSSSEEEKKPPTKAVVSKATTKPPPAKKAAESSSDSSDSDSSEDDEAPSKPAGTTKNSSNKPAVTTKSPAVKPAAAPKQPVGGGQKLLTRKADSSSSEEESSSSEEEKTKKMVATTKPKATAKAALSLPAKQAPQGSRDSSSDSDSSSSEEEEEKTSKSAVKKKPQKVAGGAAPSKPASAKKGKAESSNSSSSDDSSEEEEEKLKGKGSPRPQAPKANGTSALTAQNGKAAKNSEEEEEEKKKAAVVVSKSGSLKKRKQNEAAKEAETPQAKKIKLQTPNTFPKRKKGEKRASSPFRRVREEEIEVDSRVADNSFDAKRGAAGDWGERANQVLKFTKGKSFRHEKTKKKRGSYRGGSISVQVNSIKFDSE
inactive: [1] -0.019 | crizotinib -0.135 | [2] 0.141 | [3] -0.154 | duvelisib -0.043 | gandotinib -0.023 | tozasertib -0.032 | [4] -0.038 | doramapimod 0.047 | ispinesib 0.179 | bafetinib 0.105 | [5] -0.031 | nilotinib 0.1 | [6] -0.1 | dasatinib 0.145 | [8] -0.013 | [9] 0.02 | tipifarnib 0.027 | mubritinib -0.031
active: [7] -0.376

NDUFA12 (UniProt Q9UI09)
Chain of UniProt Q9UI09 (Q9UI09 whole entry, looked up): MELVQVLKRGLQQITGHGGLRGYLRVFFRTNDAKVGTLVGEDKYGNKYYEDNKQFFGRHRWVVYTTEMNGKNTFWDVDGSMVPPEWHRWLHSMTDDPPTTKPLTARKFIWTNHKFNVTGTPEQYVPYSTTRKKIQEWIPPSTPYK
inactive: [1] 0.107 | crizotinib -0.033 | [2] 0.025 | [3] 0.015 | duvelisib 0.033 | gandotinib -0.206 | tozasertib -0.048 | [4] 0.115 | doramapimod 0.03 | bafetinib 0 | [5] 0.089 | nilotinib -0.158 | [6] -0.031 | dasatinib -0.107 | [7] 0.029 | [8] 0.109 | [9] 0.062 | tipifarnib -0.007
active: ispinesib -0.385 | mubritinib 0.326

OSBP (UniProt P22059)
Chain of UniProt P22059 (P22059 whole entry, looked up): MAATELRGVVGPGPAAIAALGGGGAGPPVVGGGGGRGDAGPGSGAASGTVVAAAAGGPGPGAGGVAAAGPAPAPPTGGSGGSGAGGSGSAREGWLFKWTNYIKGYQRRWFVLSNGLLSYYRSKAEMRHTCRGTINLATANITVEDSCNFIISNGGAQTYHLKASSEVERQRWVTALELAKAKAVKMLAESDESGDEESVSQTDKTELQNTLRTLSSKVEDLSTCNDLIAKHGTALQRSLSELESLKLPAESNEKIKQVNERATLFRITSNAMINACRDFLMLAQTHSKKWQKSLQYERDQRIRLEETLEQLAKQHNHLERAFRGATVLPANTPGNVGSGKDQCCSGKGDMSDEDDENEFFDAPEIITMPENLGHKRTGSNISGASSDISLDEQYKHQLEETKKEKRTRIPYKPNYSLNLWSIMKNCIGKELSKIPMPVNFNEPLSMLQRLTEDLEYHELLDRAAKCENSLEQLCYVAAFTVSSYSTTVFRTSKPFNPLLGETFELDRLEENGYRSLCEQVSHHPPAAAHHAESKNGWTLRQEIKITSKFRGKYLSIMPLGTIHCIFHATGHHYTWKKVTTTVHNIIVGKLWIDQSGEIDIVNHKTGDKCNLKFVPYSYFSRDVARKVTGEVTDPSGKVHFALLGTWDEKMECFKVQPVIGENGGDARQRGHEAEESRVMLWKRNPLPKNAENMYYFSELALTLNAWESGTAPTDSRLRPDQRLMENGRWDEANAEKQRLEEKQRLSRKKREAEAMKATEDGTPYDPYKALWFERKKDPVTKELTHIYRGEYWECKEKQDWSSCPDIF
inactive: [1] -0.015 | crizotinib 0.057 | [2] 0.025 | [3] -0.043 | duvelisib 0.074 | gandotinib -0.025 | tozasertib -0.009 | [4] 0.016 | doramapimod -0.028 | bafetinib -0.017 | [5] 0.005 | nilotinib 0.123 | dasatinib -0.08 | [7] -0.067 | [8] -0.024 | [9] -0.024 | tipifarnib -0.085 | mubritinib 0.012
active: ispinesib 0.216 | [6] -0.257

MYL12B (UniProt O14950)
Chain of UniProt O14950 (O14950 whole entry, looked up): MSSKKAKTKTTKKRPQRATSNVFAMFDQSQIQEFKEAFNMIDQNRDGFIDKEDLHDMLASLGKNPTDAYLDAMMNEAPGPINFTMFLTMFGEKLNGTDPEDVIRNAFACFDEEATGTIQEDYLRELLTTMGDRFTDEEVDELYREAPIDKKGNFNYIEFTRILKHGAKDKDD
inactive: [1] -0.016 | crizotinib -0.004 | [2] 0.019 | duvelisib 0.088 | gandotinib 0.058 | tozasertib 0.005 | [4] -0.003 | doramapimod 0.025 | ispinesib 0.097 | bafetinib -0.049 | [5] 0.042 | nilotinib 0.031 | [6] 0.001 | dasatinib 0.001 | [7] -0.002 | [8] 0.117 | [9] -0.046 | tipifarnib -0.038 | mubritinib 0.064
active: [3] -0.32

NA, A0A2R8Y3M9
inactive: [1] -0.084 | crizotinib 0.013 | [3] -0.011 | duvelisib -0.299 | gandotinib -0.099 | [4] -0.107 | doramapimod -0.008 | ispinesib -0.125 | bafetinib -0.605 | [5] 0.19 | nilotinib 0.035 | [6] -0.091 | dasatinib -0.013 | [7] 0.31 | [8] 0.503 | [9] -0.117 | tipifarnib 0.08

NNMT (UniProt P40261)
Chain of UniProt P40261 (P40261 whole entry, looked up): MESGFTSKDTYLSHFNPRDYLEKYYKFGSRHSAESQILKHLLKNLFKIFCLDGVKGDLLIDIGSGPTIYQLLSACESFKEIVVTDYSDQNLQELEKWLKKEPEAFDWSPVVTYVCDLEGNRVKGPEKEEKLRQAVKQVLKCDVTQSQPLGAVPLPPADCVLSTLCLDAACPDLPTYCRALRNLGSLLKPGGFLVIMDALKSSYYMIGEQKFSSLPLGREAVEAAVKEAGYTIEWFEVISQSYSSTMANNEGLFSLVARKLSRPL
inactive: [1] 0.039 | crizotinib -0.08 | [2] 0.085 | [3] -0.06 | duvelisib 0.06 | gandotinib -0.002 | tozasertib -0.007 | [4] -0.09 | doramapimod 0 | bafetinib -0.038 | [5] 0.068 | nilotinib 0.015 | [6] 0.005 | dasatinib 0.037 | [7] -0.021 | [8] 0.052 | tipifarnib -0.002 | mubritinib 0.094

NAT14 (UniProt Q8WUY8)
Chain of UniProt Q8WUY8 (Q8WUY8 whole entry, looked up): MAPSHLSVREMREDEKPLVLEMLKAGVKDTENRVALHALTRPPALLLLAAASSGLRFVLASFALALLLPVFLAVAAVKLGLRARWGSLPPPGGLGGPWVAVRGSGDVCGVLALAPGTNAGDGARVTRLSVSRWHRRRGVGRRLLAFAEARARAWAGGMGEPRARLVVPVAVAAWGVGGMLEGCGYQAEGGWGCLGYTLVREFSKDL
inactive: [1] 0.006 | crizotinib -0.228 | [2] -0.019 | [3] -0.119 | duvelisib 0.03 | tozasertib -0.063 | [4] 0 | doramapimod -0.02 | bafetinib -0.071 | nilotinib 0.003 | [6] -0.052 | dasatinib -0.066 | [7] 0 | [8] -0.06 | [9] -0.209 | tipifarnib 0.054 | mubritinib 0.118
active: ispinesib -0.418

MRFAP1 (UniProt Q9Y605)
Chain of UniProt Q9Y605 (Q9Y605 whole entry, looked up): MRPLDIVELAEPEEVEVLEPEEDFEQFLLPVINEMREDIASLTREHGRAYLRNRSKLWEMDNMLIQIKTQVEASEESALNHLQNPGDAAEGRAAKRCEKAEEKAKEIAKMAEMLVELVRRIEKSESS
inactive: [1] -0.066 | crizotinib -0.142 | [3] -0.048 | duvelisib 0.072 | gandotinib -0.014 | tozasertib 0.027 | [4] -0.023 | doramapimod 0.045 | ispinesib 0.016 | bafetinib -0.045 | [5] -0.08 | nilotinib -0.174 | [6] -0.064 | dasatinib -0.054 | [7] 0.051 | [8] -0.024 | [9] 0.011 | tipifarnib -0.261 | mubritinib -0.075

ORC5 (UniProt O43913)
Chain of UniProt O43913 (O43913 whole entry, looked up): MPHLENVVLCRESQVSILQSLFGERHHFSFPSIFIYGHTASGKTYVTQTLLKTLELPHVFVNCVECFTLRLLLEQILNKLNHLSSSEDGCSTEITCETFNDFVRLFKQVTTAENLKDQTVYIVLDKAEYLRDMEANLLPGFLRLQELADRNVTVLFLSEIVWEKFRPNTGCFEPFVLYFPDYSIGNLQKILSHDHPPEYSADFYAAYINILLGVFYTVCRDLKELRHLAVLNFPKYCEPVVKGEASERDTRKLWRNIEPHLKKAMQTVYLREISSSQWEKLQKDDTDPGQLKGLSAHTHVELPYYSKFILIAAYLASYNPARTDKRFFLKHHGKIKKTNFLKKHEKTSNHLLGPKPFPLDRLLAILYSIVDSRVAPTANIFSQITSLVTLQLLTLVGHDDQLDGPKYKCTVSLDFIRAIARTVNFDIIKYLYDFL
active: crizotinib -0.766
inactive: [1] 0.166 | [3] 0.008 | duvelisib 0.074 | gandotinib -0.226 | tozasertib -0.007 | [4] 0.135 | doramapimod -0.104 | ispinesib -0.152 | bafetinib 0.01 | [5] 0.027 | nilotinib 0.133 | [6] -0.001 | dasatinib -0.231 | [7] -0.114 | [8] 0.067 | [9] 0.044 | tipifarnib 0.031 | mubritinib 0.045

NPM3 (UniProt O75607)
Chain of UniProt O75607 (O75607 whole entry, looked up): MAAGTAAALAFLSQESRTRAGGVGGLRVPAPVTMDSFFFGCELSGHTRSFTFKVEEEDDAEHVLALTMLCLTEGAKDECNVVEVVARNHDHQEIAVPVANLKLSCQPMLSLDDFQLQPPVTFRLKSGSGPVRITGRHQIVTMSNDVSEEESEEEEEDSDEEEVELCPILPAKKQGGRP
inactive: [1] -0.125 | crizotinib 0.001 | [3] -0.043 | duvelisib 0.022 | gandotinib 0.109 | tozasertib -0.034 | [4] -0.011 | doramapimod 0.024 | ispinesib 0.022 | bafetinib 0.017 | [5] -0.027 | nilotinib -0.045 | [6] 0.062 | dasatinib 0.101 | [7] -0.121 | [8] 0.043 | [9] -0.028 | tipifarnib 0.071 | mubritinib -0.035

NUDT7 (UniProt P0C024)
Chain of UniProt P0C024 (P0C024 whole entry, looked up): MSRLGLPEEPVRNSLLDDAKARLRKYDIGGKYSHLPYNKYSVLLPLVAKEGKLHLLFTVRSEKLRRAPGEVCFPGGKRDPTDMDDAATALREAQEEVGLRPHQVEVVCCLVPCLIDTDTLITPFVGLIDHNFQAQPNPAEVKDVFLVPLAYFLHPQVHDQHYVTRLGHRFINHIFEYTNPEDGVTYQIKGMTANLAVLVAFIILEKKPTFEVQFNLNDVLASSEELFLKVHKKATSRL
inactive: [1] 0.03 | crizotinib 0.004 | [2] 0.248 | gandotinib -0.23 | tozasertib 0.165 | doramapimod 0.011 | ispinesib -0.157 | bafetinib 0.418 | [5] -0.122 | nilotinib 0.093 | [6] 0.006 | [7] -0.03 | [9] 0.027

MT-ND1 (UniProt P03886)
Chain of UniProt P03886 (P03886 whole entry, looked up): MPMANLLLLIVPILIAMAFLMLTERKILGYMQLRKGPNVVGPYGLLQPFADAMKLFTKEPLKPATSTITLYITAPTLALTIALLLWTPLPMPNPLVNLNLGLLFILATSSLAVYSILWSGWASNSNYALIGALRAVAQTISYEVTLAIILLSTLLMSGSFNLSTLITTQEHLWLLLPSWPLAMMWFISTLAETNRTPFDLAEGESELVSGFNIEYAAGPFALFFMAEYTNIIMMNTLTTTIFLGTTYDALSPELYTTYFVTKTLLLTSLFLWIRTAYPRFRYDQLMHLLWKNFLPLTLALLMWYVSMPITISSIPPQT
active: tipifarnib 0.633
inactive: [1] -0.011 | crizotinib -0.179 | [2] 0.287 | [3] -0.039 | duvelisib 0.241 | tozasertib 0.105 | [4] -0.081 | doramapimod 0.056 | ispinesib 0.178 | bafetinib -0.199 | nilotinib 0.102 | [6] -0.079 | dasatinib -0.149 | [7] -0.061 | [8] 0.066 | [9] -0.036 | mubritinib 0.114

MRPS26 (UniProt Q9BYN8)
inactive: [1] 0.097 | crizotinib 0.005 | [2] 0.009 | [3] 0.291 | duvelisib 0.002 | gandotinib 0.158 | tozasertib 0.146 | [4] 0.065 | doramapimod 0.059 | bafetinib 0.275 | [5] -0.003 | dasatinib -0.031 | [8] 0.007 | [9] 0.135 | tipifarnib -0.142 | mubritinib 0.088
active: ispinesib -0.421

OPHN1 (UniProt O60890)
Chain of UniProt O60890 (O60890 whole entry, looked up): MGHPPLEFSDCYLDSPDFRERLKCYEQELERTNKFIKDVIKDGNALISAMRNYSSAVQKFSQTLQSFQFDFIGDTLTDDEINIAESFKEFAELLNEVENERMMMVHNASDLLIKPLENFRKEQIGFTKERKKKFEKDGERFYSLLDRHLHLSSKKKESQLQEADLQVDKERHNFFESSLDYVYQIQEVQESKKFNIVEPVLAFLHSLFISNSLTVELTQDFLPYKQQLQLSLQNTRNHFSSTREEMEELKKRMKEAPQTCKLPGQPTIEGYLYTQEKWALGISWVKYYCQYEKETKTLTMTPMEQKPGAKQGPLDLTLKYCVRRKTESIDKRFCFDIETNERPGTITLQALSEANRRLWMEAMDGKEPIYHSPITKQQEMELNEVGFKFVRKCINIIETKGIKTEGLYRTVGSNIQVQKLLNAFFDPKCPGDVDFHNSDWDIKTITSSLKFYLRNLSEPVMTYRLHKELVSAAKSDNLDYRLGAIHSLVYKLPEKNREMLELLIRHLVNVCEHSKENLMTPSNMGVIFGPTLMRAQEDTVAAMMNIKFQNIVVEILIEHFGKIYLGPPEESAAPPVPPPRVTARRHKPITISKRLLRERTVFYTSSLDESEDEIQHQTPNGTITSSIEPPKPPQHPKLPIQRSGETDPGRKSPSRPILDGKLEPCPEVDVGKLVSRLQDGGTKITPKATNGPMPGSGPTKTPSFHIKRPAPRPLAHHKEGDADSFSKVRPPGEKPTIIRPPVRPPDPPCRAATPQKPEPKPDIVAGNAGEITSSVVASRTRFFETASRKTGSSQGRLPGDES
inactive: [1] 0.011 | crizotinib -0.06 | [2] 0.107 | [3] 0.14 | duvelisib 0.103 | tozasertib -0.035 | [4] -0.21 | doramapimod 0.26 | ispinesib 0.018 | bafetinib -0.035 | [5] -0.134 | nilotinib -0.088 | [6] 0.051 | dasatinib -0.04 | [7] 0.093 | [8] 0.028 | [9] 0.099 | mubritinib 0.035
active: gandotinib -0.636

MRPS16 (UniProt Q9Y3D3)
inactive: [1] 0.061 | crizotinib 0.014 | [2] 0.028 | [3] 0.159 | gandotinib -0.031 | tozasertib 0.05 | doramapimod 0.001 | ispinesib -0.266 | bafetinib 0.192 | [5] 0.151 | nilotinib -0.187 | [6] 0.009 | [7] -0.053 | [8] 0.049 | [9] 0.092 | tipifarnib -0.094 | mubritinib 0.16

MRPS21 (UniProt P82921)
inactive: [1] 0.146 | crizotinib -0.128 | [2] 0.07 | [3] 0.209 | duvelisib 0.155 | tozasertib 0.004 | [4] 0.16 | doramapimod 0.037 | ispinesib -0.239 | bafetinib 0.382 | nilotinib -0.347 | [6] 0.137 | dasatinib -0.284 | [7] -0.002 | [8] 0.036 | [9] 0.017 | tipifarnib -0.028 | mubritinib 0.277
